In article PMC13494018:
Values without a mark were called inactive. How the calls were made is not given here.

B1: d1r8_design_ppi_233_dldesign_0_cycle0_af2pred (protein)
chain: DDLEEARELLEEARRLGEQALALVAQNPAARAEGGALMLELLKLQAEARRRAAEYEADPEKAEAAEAYREAAELASQLVRQISQAAV
B2: d1r7_design_ppi_855_dldesign_0_cycle0_af2pred (protein)
chain: SAAAAQARAVARMAAAAAESGVDAAEVLAVVTGAAQQLAADPAALQAMLDTLTALAAASTPEAAAVLAAAAAAVAAVLA
B3: d1r7_design_ppi_889_dldesign_0_cycle1_af2pred (protein)
chain: SEELDRAGAQTLAEIVGKQAKKVAKAAKELSKEKGGELTPLAEKAEEAAKKAIKLAEEGASAEEIYKAAQEAQDLRLKAKAALKAAKA
B4: d1r8_design_ppi_87_dldesign_0_cycle1_af2pred (protein)
chain: NPLLEEARRAIEEAAKLVKTGTPEEAREALKRAAHELLRLAARSTDQAVAQKLITAAELVAKAAELVLTNPEEALKLVEEAL
B5: d1r7_design_ppi_529_dldesign_0_cycle1_af2pred (protein)
chain: DELEKAIKEAEKYIEELKKTIKEGVKNPEEALKLAEEAEKEGEKAAALGIVGAGVGQLAKAAAQALRNKIAA
B6: d1r8_design_ppi_140_dldesign_0_cycle0_af2pred (protein)
chain: DVAAMKKEVEELKKKVEEVAKKAAESPEAQPYVNQAKGNAKSAELAAEGGDVALAKRFLKLAEEAMKKAEALI
B7: d1r8_design_ppi_80_dldesign_0_cycle0_af2pred (protein)
chain: AAAEAAAALAAARAALAAVRETLARAERGEATREEAGAAINAGMRTIAALNAVAARIPAAKAEFDALAGEILDAIRALAAAVR
B8: d1r8_design_ppi_150_dldesign_0_cycle1_af2pred (protein)
chain: SQAALVAAKGALALAKGIKAHVESNPNLPLEELEKLKEQLKTAEEMAKAAEKEAKKAGDKEVLEAAKKALEAIKEAKKALEEAIKKAK
B9: d1r7_design_ppi_733_dldesign_0_cycle0_af2pred (protein)
chain: MEEALKALEEAEEAAREAGDEESAEILEKAREEVKAGTPSEGALTVARAAAEAVARARAAGNEDLADRVRALANRAIAALSRAAIA
B10: d1r7_design_ppi_702_dldesign_0_cycle0_af2pred (protein)
chain: SAEKETNLANAKGYLALAKAYTKGATYYATKEGDLEKAKELYEKAKEASKLAIEAAAKAGPEAAAKAKAEADEIDKENEKALKEAE
B11: d1r7_design_ppi_522_dldesign_0_cycle1_af2pred (protein)
chain: DPNEKARQLMNDAFQQATKLRAAGAANPATAAQDTAQGVQAVNEAKKKAAELASPEYAGKIEEMAKQLTSIISV
B12: d1r7_design_ppi_719_dldesign_0_cycle0_af2pred (protein)
chain: SGAKAAIAAAKHNIKQAKKLLEEGDVEGALGHIKLAELATKAAEAEAKAAGDKEALKKAEELKKEVEELKKEAEKKKK
B13: d1r7_design_ppi_733_dldesign_0_cycle1_af2pred (protein)
chain: VEEALKALEEAAKAAKEAGDEESAKILKEALEKVKAGTPAEGALTIAEKSAEAVKRALEKGNEELAEKILKLGQKAIAALSKAAIA
B14: d1r7_design_ppi_677_dldesign_0_cycle0_af2pred (protein)
chain: VEEKIRGIEEAGRLGAEASPELAAEIEAFTKRAVEAARASGDEAVAGAALQAASLALIGAAWYAVDPEKGAAVLARARARLEALIA
B15: d1r7_design_ppi_562_dldesign_0_cycle1_af2pred (protein)
chain: SEKAEKLKKETLEKAEKAVKEAEASPDPKEGIKILSEAAREAARAAAESPEAGSAALALTVSAMEEFAAKARA
B16: d1r7_design_ppi_628_dldesign_0_cycle1_af2pred (protein)
chain: AEALLKEAEEVKARAAELAATGPEGIVEAAKLVAEMRRKGVENPEVRERVDALYREASAEIARQQRAWIAQQAAAR
B17: d1r8_design_ppi_128_dldesign_0_cycle0_af2pred (protein)
chain: EEEVKKAKEEAEKAIEEARETERRYFAEAGRNPANALAYLQAGLEELEKIAKELERKGEEEGGEAGKVYKEAAREIKERRERIAAALS
B18: d1r7_design_ppi_493_dldesign_0_cycle0_af2pred (protein)
chain: SMLKEKEEAEKKRERVEKLIKEAEEAAKEAEKIDPVSGRGLRGMVEAARRLMEEGNLEAAEKLAQVALDAAAGLAAAA
B19: d1r8_design_ppi_185_dldesign_0_cycle1_af2pred (protein)
chain: AAQAKALAAEADKLTEKARKLAKEGGDKEEVSKLLAEAAEKYAAAAEADPSTAFEYNARANLARFASQQNLEQAAKVAEAI
B20: d1r7_design_ppi_937_dldesign_0_cycle1_af2pred (protein)
chain: GAAAEAAEREAKAALLKEVGAAAARMAPENPRLAAAGALGAARGLAALGYAEEGKAVLEETAAALPDPEEAARLRAAAAAL
B21: d1r7_design_ppi_941_dldesign_0_cycle0_af2pred (protein)
chain: AAAAAEAAEYLGKAVEYHKELEEAARRAIEKFGPEVEEEMEELLREAREALAKASQAAIAGDAEKTKEEMEKIKKIRERAKELLEK
B22: d1r8_design_ppi_218_dldesign_0_cycle1_af2pred (protein)
chain: PTPEELAAAYREVRELAERAVAGTPEEAKRYAERIAELVARAEERFGPGAGVLLRNVALAVARANPVAYEYVRAAL
B23: d1r7_design_ppi_941_dldesign_0_cycle1_af2pred (protein)
chain: AADRAAAAAALGAAVEAYSELVKLAKEAIEKHGPKVAPEMEKLIAEAQKALAAAAKAAIAGDAKAAKAAAEKIKKLKEEAKKLLEE
B24: d1r8_design_ppi_139_dldesign_0_cycle1_af2pred (protein)
chain: AMSVGELMEVAKAEGAAVNAAAAALAAKDPAKAAALLDAYRAKVNAIIAEMSRTAIASGDFEAAAAAAAAKIKAAAKETLAALKAIA
B25: d1r8_design_ppi_23_dldesign_0_cycle0_af2pred (protein)
chain: MEELAEEYIEEARRYAEEAERLAEQAGEAARPLARAARRALELAEENREDLELVKGQAEAARVFLEAARSRLEQLA
B26: d1r7_design_ppi_873_dldesign_0_cycle1_af2pred (protein)
chain: SESIENQKKASEAMSEAIEAMAKAGFPISERNEVGKLGIEAMRLFQKSPEDPAALEEGKKKLAEVEKRLKEAKAA
B27: d1r8_design_ppi_233_dldesign_0_cycle1_af2pred (protein)
chain: GALEEAKEKKKEAEEIGKQALALAAQNPASRAQAGALQVELLKLSAEARRKAEEYKADPETREAAKAYEEAAKLASQKIVEVSQALV
B28: d1r7_design_ppi_682_dldesign_0_cycle1_af2pred (protein)
chain: ATAEQIQQVKNYAKAAIQAVKNAAASDKAEALAVAKIFADALLKQGKLTTPEAAKEAEKAAKEILATAKALAA
B29: d1r7_design_ppi_719_dldesign_0_cycle1_af2pred (protein)
chain: SGAQAAVAAAQANLRQAKQLLEEGDYEGALGHIKLAKLAADAAKKQATAAGDQAAIDQATALQKEAEELEKEAKKALE
B30: d1r7_design_ppi_609_dldesign_0_cycle0_af2pred (protein)
chain: SELAEQALAAAESLIAEALRAAAEDPARAARLFASAKAVAEALKKIDPKLGEELLKKVEAAEAEAKAAIA
B31: d1r8_design_ppi_82_dldesign_0_cycle1_af2pred (protein)
chain: AAAAAKTAAKNVLKAVENFSKNAAAAGKASTPEEAARKLAEIEKFGEAGIAVAAADPEIAKKVKEVVDKAIAELKKAAA
B32: d1r7_design_ppi_871_dldesign_0_cycle1_af2pred (protein)
chain: AAAAQTALRTAAAMYRSAAEMFEAGKTEDGLAAAKVAADVAANVPANKEFAAKTLKEITEAAKKDPAEAAKIAREAADYLDAQAAA
B33: d1r7_design_ppi_640_dldesign_0_cycle1_af2pred (protein)
chain: AQQAVQQTQKVVDETKEVYERAKKEGSPEVAEKLKELLAQAQNNLQMAQAGGAEAAQLMYQNAKKIYEEAKKYAEEEIKKEKE
B34: d1r7_design_ppi_869_dldesign_0_cycle0_af2pred (protein)
chain: GIGDELAKGEEYYRKSIELAKEGNKEEAKKYLEEAEAHYAAAAAAAEAQGNTALAAALRARAKARKEEAEKLIK
B35: d1r7_design_ppi_538_dldesign_0_cycle0_af2pred (protein)
chain: MEEVKKKAEEAKKEIEKLYEEALKYAKEGDIEKAAEYISKMREKGLEAAEEVPELAEEILAYTGRKALEALLELGKASL
B36: d1r7_design_ppi_815_dldesign_0_cycle0_af2pred (protein)
chain: MEDLEELLRLIAEAQRALKTDAEEGIKLAEEAAKKAEELGLEKAAKLLKEAAKAAKTDAEEGIRLLNQAATQAAREYSEK
B37: d1r7_design_ppi_806_dldesign_0_cycle1_af2pred (protein)
chain: AKEEALRTLKSAAELAKVAADIAANVDPELAKKAKELAEKAKKLAEEAKKASEEEAKKLLEEGKKLLEEVRALTAEVARLAVAA
B38: d1r7_design_ppi_855_dldesign_0_cycle1_af2pred (protein)
chain: SAAAAQARAVANTAAAAAKQGVPAEEVVALVEGAAKTLAGDPAALQAMIDTLAELAKASTPEAAATLNKAAEAVKKVLA

Biological target: CD276, Q5ZPR3
Sequence (Q5ZPR3 whole entry): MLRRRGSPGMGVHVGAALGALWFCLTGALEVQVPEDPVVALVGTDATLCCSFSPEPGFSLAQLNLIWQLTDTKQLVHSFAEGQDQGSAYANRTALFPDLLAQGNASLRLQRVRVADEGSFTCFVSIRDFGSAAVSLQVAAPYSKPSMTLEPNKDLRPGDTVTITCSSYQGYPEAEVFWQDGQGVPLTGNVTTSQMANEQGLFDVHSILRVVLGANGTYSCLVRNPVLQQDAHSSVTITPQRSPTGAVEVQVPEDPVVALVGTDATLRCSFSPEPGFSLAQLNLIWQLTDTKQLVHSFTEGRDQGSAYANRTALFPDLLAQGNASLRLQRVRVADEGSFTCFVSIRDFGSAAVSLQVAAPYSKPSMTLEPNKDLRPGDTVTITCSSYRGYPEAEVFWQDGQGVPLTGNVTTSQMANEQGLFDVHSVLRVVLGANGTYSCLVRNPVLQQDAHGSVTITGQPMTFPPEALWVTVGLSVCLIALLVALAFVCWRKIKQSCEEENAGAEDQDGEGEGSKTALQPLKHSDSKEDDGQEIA

Binder	binding in a display sort
B1	not found
B2	not found
B3	not found
B4	not found
B5	not found
B6	not found
B7	not found
B8	not found
B9	not found
B10	not found
B11	not found
B12	not found
B13	not found
B14	not found
B15	not found
B16	not found
B17	not found
B18	not found
B19	not found

Binder	binding in a display sort
B20	binds (active)
B21	not found
B22	not found
B23	not found
B24	not found
B25	not found
B26	not found
B27	not found
B28	not found
B29	not found
B30	not found
B31	not found
B32	not found
B33	not found
B34	not found
B35	not found
B36	not found
B37	not found
B38	not found
